The values that follow come from PubChem BioAssay (EPA / NIEHS).

The target in test [1] is human Retinoid X Receptor beta (RXRb), RXRB (gene 6257) (UniProt P28702). Briefly: ATG_RXRb_TRANS: Attagene TRANS-FACTORIAL HepG2 Assay for human Retinoid X Receptor beta (RXRb) (AID 2283013; active = hit-call score of the fitted dose curve at least 0.9, where 1 is the maximum). In short, it runs like this:
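Transfect HepG2 with GAL4-UAS multi-reporter constructs (chimeric NR-Gal4, TRANS format); dose compound 24 h; isolate RNA, RT-PCR, FAM primer extension, HpaI digest; quantify by capillary electrophoresis; positive direction vs DMSO.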

Read-out in test [2]: E-selectin (Homo sapiens) (UniProt P16581)
In words: BSK_3C_Eselectin: BioMAP Diversity Plus: 3C Assay for Eselectin Biomarker Activity (AID 2283015).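 For outcome: cell surface E-selectin protein quantified by ELISA 24 h after dosing.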 The note with it: primary human endothelial cells (HUVEC); actives raise or lower the signal. The method in brief: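 Primary human umbilical vein endothelial cells (3C system), read 24 h after compound addition; E-selectin measured by ELISA. Bidirectional curve fitting against DMSO baseline; cytotoxicity by parallel SRB total-protein staining.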

Read-out in test [3]: Interleukin-1 alpha (IL1a), IL1A (gene 3552)
Briefly: BSK_BE3C_IL1a: BioMAP Diversity Plus: BE3C Assay for Interleukin-1 alpha (IL1a) Biomarker Activity (AID 2283016). The note with it: primary human bronchial epithelial cells; actives raise or lower the signal. The method in brief:
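BE3C primary human bronchial epithelium; cpd 24 h; IL-1a by ELISA; bidirectional fit vs DMSO; parallel SRB (0.1% SRB, 10% TCA fix, 560 nm) for cytotoxicity.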

Read-out in test [4]: Monocyte Chemoattractant Protein-1 (MCP1), CCL2 (gene 6347)
In words: BSK_3C_MCP1: BioMAP Diversity Plus: 3C Assay for Monocyte Chemoattractant Protein-1 (MCP1) Biomarker Activity (AID 2283017). The note with it: primary human endothelial cells (HUVEC); actives raise or lower the signal. The method in brief:
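Human umbilical vein endothelial cells (3C system) exposed to chemicals for 24 h; MCP-1 quantified by ELISA against the DMSO baseline with bidirectional fitting, and parallel SRB staining used to assess cytotoxicity.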

Read-out in test [5]: Monocyte Chemoattractant Protein-1 (MCP1), CCL2 (gene 6347)
Briefly: BSK_4H_MCP1: BioMAP Diversity Plus: 4H Assay for Monocyte Chemoattractant Protein-1 (MCP1) Biomarker Activity (AID 2283018). The note with it: primary human endothelial cells (HUVEC); actives raise or lower the signal. In short, it runs like this:
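ELISA read-out of MCP-1 from human vascular endothelial primary cells taken at 24 hours after compound exposure. Activity was fitted in both directions relative to DMSO, which served as negative control.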

Read-out in test [6]: Human Leukocyte Antigen - DR isotype (HLADR), HLA-DRA (gene 3122)
In words: BSK_3C_HLADR: BioMAP Diversity Plus: 3C Assay for Human Leukocyte Antigen - DR isotype (HLADR) Biomarker Activity (AID 2283019). As to conditions: primary human endothelial cells (HUVEC); actives raise or lower the signal. In short, it runs like this: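 HUVEC monoculture, HLA-DR measured by ELISA 24 h after chemical dosing. Fitted bidirectionally against DMSO baseline; parallel SRB staining assessed cytotoxicity, with 3C proliferation read by SRB at 48 h.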

Read-out in test [7]: Interleukin-8 (IL8), CXCL8 (gene 3576)
In words: BSK_3C_IL8: BioMAP Diversity Plus: 3C Assay for Interleukin-8 (IL8) Biomarker Activity (AID 2283020). As to conditions: primary human endothelial cells (HUVEC); actives raise or lower the signal. The method in brief:
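ELISA read-out of IL-8 from human umbilical vein endothelium, measured 24 h after chemical dosing. Activity is expressed relative to DMSO negative control, with both increases and decreases fitted.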

Read-out in test [8]: Monokine induced gamma interferon (MIG), CXCL9 (gene 4283)
In words: BSK_3C_MIG: BioMAP Diversity Plus: 3C Assay for Monokine induced gamma interferon (MIG) Biomarker Activity (AID 2283021). As to conditions: primary human endothelial cells (HUVEC); actives raise or lower the signal. In short, it runs like this:
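Read-out is ELISA detection of MIG on human umbilical vein endothelial cells, taken 24 h after dosing. Gain or loss of signal was scored relative to DMSO controls using bidirectional curve fitting.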

The target of test [9] is human Vitamin D Receptor (VDR), VDR (gene 7421) (UniProt P11473). In words: ATG_VDR_TRANS: Attagene TRANS-FACTORIAL HepG2 Assay for human Vitamin D Receptor (VDR) (AID 2283022; active = hit-call score of the fitted dose curve at least 0.9, where 1 is the maximum). The method in brief: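 HepG2 cells were transiently transfected with GAL4-UAS reporter units and a chimeric VDR-Gal4 construct, then dosed for 24 hours. Reporter mRNA was quantified by RT-PCR, fluorescent labeling, HpaI digestion and capillary electrophoresis; gain of signal analysed vs DMSO.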
human Vitamin D Receptor (VDR), VDR (gene 7421), sequence (P11473 whole entry, looked up, the tested form may be a part): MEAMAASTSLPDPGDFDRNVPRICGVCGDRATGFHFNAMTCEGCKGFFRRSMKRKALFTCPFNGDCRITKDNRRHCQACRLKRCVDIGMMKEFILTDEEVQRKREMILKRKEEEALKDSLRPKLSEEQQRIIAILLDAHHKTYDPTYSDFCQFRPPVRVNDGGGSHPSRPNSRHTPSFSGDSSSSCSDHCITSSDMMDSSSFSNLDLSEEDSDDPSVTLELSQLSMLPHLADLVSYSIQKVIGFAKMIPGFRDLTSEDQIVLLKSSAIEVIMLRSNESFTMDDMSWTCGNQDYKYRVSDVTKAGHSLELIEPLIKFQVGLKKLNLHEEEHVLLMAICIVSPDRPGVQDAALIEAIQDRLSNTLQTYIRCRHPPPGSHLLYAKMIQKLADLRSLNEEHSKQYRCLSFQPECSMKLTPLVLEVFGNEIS

A short description of test [10]: BSK_3C_SRB: Viability Assessment in the BioMAP Diversity Plus: 3C Assay (AID 2283023).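 Note: fitted both ways against DMSO so a hit may be signal rise or drop.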 The note with it: primary human endothelial cells (HUVEC). In short, it runs like this:
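Human umbilical vein endothelial cells in the 3C system, treated 24 h. Total protein measured by 0.1% sulforhodamine B staining after 10% TCA fixation, read at 560 nm; bidirectional fit versus DMSO.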

Read-out in test [11]: Matrix Metallopeptidase 1 (MMP1), MMP1 (gene 4312)
In words: BSK_BE3C_MMP1: BioMAP Diversity Plus: BE3C Assay for Matrix Metallopeptidase 1 (MMP1) Biomarker Activity (AID 2283024). The note with it: primary human bronchial epithelial cells; actives raise or lower the signal. In short, it runs like this:
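Human bronchial epithelial cells (BE3C system) exposed to compound for 24 h; MMP1 then quantified by ELISA. Activity was fitted in both directions relative to DMSO.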

The nature of test [12]: BSK_3C_Vis: BioMAP Diversity Plus: 3C Assay for Morphology Visualization (AID 2283025).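 For AC50: light microscopy image of cell morphology used as background control.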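 Note: fitted both ways so gain or loss versus DMSO counts.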 The note with it: primary human endothelial cells (HUVEC). The method in brief:
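Chemicals were added to primary human umbilical vein endothelium, cells were incubated 24 h, and morphology was then visualized by light microscopy. Gain or loss of signal was fitted bidirectionally relative to DMSO.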

Read-out in test [13]: Pselectin, SELP (gene 6403)
In words: BSK_4H_Pselectin: BioMAP Diversity Plus: 4H Assay for Pselectin Biomarker Activity (AID 2283026). The note with it: primary human endothelial cells (HUVEC); actives raise or lower the signal. In short, it runs like this: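 ELISA read-out of P-selectin on human umbilical vein endothelium after 24 h of dosing. Values derive from bidirectional fitting relative to DMSO. Parallel SRB protein staining flagged overt cytotoxicity.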

The nature of test [14]: BSK_BE3C_SRB: Viability Assessment in the BioMAP Diversity Plus: BE3C Assay (AID 2283028).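 For AC50: fitted both ways so AC50 may mark signal gain or loss versus DMSO.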 As to conditions: primary human bronchial epithelial cells. The method in brief: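 Human bronchial epithelial primary cells in confluent culture, 24 h after chemical dosing; total protein by 0.1% SRB staining after 10% TCA fixation, read at 560 nm. Bidirectional fitting versus DMSO baseline.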

Read-out in test [15]: Thrombomodulin, THBD (gene 7056)
In words: BSK_3C_Thrombomodulin: BioMAP Diversity Plus: 3C Assay for Thrombomodulin Biomarker Activity (AID 2283029). The note with it: primary human endothelial cells (HUVEC); actives raise or lower the signal. The method in brief: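 Read-out is ELISA of thrombomodulin on human umbilical vein endothelium 24 h after chemical dosing. Gain or loss of signal is scored relative to DMSO. Overt cytotoxicity is checked in parallel cultures by sulforhodamine B staining.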

Read-out in test [16]: Urokinase-type plasminogen activator receptor (uPAR), PLAUR (gene 5329)
Briefly: BSK_4H_uPAR: BioMAP Diversity Plus: 4H Assay for Urokinase-type plasminogen activator receptor (uPAR) Biomarker Activity (AID 2283030). The note with it: primary human endothelial cells (HUVEC); actives raise or lower the signal. The method in brief:
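Human umbilical vein endothelial cells in the 4H system, 24 h after chemical dosing. Cell-surface uPAR measured by ELISA, fitted in both directions versus DMSO; cytotoxicity checked by SRB total protein in parallel cultures.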

Read-out in test [17]: Vascular endothelial growth factor receptor 2 (Homo sapiens) (UniProt P35968)
In words: BSK_4H_VEGFRII: BioMAP Diversity Plus: 4H Assay for Vascular endothelial growth factor receptor 2 (VEGFR2) Biomarker Activity (AID 2283031).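 For AC50: cell-surface VEGFR2 protein level quantified by ELISA.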 As to conditions: primary human endothelial cells (HUVEC); actives raise or lower the signal. In short, it runs like this: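 Primary human umbilical vein endothelial cells (4H system), 24 h exposure; cell-surface VEGFR2 measured by ELISA. Bidirectional fitting versus DMSO; cytotoxicity checked in parallel by SRB total-protein staining.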

Read-out in test [18]: Human Leukocyte Antigen - DR isotype (HLADR), HLA-DRA (gene 3122)
Briefly: BSK_BE3C_HLADR: BioMAP Diversity Plus: BE3C Assay for Human Leukocyte Antigen - DR isotype (HLADR) Biomarker Activity (AID 2283032). The note with it: primary human bronchial epithelial cells; actives raise or lower the signal. The method in brief: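 ELISA read-out of HLA-DR on human lung bronchial epithelial primary cells, measured 24 h post-dosing. Both increases and decreases were scored relative to DMSO vehicle.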

The structures appear in SMILES notation. “And” between values parts separate entries of the source, which are not always exact repeats. Equal entries are not always repeated. Inconclusive results are not listed. More than one record can exist for a structure, and the calls need not agree. The source made the active and inactive calls. Rule for the calls, unless noted: active = hit-call score of the fitted dose curve at least 0.9, where 1 is the maximum; inactive = score below 0.9.

E-selectin (Homo sapiens), sequence (P16581 whole entry, looked up): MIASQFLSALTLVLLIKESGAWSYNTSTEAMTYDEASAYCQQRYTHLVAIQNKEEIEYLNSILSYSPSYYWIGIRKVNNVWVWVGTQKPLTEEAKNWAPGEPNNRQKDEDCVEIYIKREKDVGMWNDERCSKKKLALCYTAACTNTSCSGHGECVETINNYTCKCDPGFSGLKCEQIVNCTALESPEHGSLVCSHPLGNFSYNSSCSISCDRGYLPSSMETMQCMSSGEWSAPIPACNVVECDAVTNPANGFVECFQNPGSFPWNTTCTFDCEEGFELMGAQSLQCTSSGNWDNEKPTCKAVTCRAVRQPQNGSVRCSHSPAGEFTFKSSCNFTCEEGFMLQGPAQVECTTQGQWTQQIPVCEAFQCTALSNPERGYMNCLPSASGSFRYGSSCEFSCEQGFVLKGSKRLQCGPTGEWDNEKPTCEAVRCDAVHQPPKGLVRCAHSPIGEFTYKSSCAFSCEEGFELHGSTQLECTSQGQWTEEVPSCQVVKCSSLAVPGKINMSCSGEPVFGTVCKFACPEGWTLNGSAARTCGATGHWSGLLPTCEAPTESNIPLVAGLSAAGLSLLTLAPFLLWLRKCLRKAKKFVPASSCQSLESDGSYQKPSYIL
human Retinoid X Receptor beta (RXRb), RXRB (gene 6257), sequence (P28702 whole entry, looked up, the tested form may be a part): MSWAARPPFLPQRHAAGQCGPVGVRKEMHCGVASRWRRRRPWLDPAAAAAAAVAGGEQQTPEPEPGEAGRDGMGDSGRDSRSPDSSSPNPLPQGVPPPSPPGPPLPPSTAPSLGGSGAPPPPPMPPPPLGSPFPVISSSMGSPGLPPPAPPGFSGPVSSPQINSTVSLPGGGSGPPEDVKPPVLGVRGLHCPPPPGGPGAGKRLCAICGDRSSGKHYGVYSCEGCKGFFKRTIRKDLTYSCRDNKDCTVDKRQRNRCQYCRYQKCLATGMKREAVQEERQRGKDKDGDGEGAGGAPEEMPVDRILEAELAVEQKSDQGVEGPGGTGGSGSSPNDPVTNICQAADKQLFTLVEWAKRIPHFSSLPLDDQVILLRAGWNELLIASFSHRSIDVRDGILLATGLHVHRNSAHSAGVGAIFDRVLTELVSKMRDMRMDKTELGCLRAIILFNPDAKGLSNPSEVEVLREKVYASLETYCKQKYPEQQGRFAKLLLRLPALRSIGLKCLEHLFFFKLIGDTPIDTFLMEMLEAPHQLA

The term AC50 denotes the midpoint of the concentration-response curve, whichever way the signal moves. As to `C=CC(C)(CCC=C(C)C)OC(C)=O` (stereo not given), the compound was called inactive in test [1], in test [3], in [7], in test [8], in [9] and in test [11]. Also, the outcome in test [14] and in test [15] was inactive. Further, the concentration at half-maximal activity (AC50) was 32.1 µM (active) in test [2]; 35.2 µM (active) in test [4]; 27 µM (active) in test [5]; 28.2 µM (active) in test [6]; 28.9 µM (active) in [10]; 37.4 µM (active) in test [12]. In addition, the AC50 in test [13] is 31 µM (active); in test [16], 28.9 µM (active); in test [17], 31.5 µM (active); in test [18] it was 30.2 µM (active).
`CCCCCCCCCCCCCCC`: the result in test [1], in [2], in test [3], in test [4], in [5] and in test [6] was inactive. The result in test [7], in [8], in test [10], in [11], in test [12] and in [13] was inactive. For the same compound, the outcome in test [14], in test [15], in [16], in [17] and in test [18] was inactive.
As to `O=C(O)C(=O)O`, the compound was called inactive in [1] and in [9].
As to `CCOC(OCC)C(=O)c1ccccc1`, the result in [1] and in [9] was inactive.
As for `Nc1ccc(O)c(C(=O)O)c1`, the outcome in test [1] and in test [9] was inactive.
In the case of `O=S(=O)(O)C(F)(F)C(F)(F)C(F)(F)C(F)(F)C(F)(F)C(F)(F)C(F)(F)C(F)(F)C(F)(F)C(F)(F)F`, the compound was classed as inactive in [1], in test [2], in test [4], in [5], in [6] and in [7]. Moreover, the result in test [8], in test [9], in test [11], in [13], in test [15] and in [16] was inactive. For the same compound, the result in test [17] was inactive. Besides, the half-maximal activity concentration (AC50) in [2] was 10.2 µM (active); in test [3], 13.3 µM (active) and 10.6 µM (active); in test [10], 18.5 µM (active) and 14.5 µM (active); in test [11], 3.54 µM (active); in test [14] it was 12.9 µM (active) and 10.8 µM (active); in test [18], 18.2 µM (active) and 15.8 µM (active).
